# Values joined by “and” are separate entries in the source; they are usually repeats but may differ in a detail not shown here. Equal entries are not always repeated. Active and inactive are the calls of the source.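 How the source made its calls, unless noted: active means thallium flux through the channel raised or lowered by more than 3 SD from vehicle-only wells, actives on both sides; inactive means the rest.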
# Experiments:
# [1] = compounds altering viability of human ES cells (AID 493140; call rule not given here;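 further: cells exposed to compounds for four days before counting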); settings: human embryonic stem cell survival screen; stronger effect = higher value
# [2] = signal quenchers or enhancers, Cy5 substrate/SSB – biochemical, NIH Clinical Collection, E. coli SSB, artefact control for HCV NS3 helicase inhibitor project (AID 743268; call rule not given here); settings: Cy5-oligo bound E. coli SSB, fluorescence interference
# [3] = test system: Hepatitis C virus NS3 helicase; test: blockers of NS3h binding to DNA – biochemical, fluorescence polarization, NIH Clinical Collection, primary screen (AID 743270; call rule not given here); settings: NS3 helicase binding to Cy5-dT15 DNA, stronger effect = higher value, concentration not given here
# [4] = biological target: Single-stranded DNA-binding protein (Escherichia coli (strain K12)) (UniProt P0AGE0); test: SSB-ssDNA binding inhibitors – biochemical, fluorescence polarization, NIH Clinical Collection, counter-screen for HCV NS3 helicase inhibitor project (AID 743271; in the data active means inhibition above about 28%); settings: E. coli SSB-DNA binding, stronger effect = higher value, concentration not given here
# [5] = compounds distorting NS3 helicase fluorescence signal – biochemical, NIH Clinical Collection, artefact control for HCV NS3 helicase inhibitor project (AID 743272; call rule not given here;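 further: HCV NS3 helicase with a Cy5 labelled single stranded DNA probe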); settings: fluorescence interference counterscreen, HCV NS3 helicase assay; stronger effect = lower value
# [6] = Wnt pathway potentiators raising nuclear beta-catenin – imaging, WNT3A-conditioned medium, mouse C2C12, NPC library, primary screen (AID 1117326; in the data active means nuclear beta-catenin stimulation mostly above about 4.2%, no sharp cut-off; inactive means mostly below about 10%); settings: stronger effect = higher value
# [7] = stimulators of insulin release from INS-1E, primary screen, cell-based, 5 mM glucose, NPC library (AID 1117329;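 active means compound raises insulin release from rat beta cells at 5 mM glucose, no numeric limit stated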); settings: rat INS-1E insulin secretion, at 10 µM, stronger effect = higher value
# [8] = growth inhibition of GSK3B-pretreated HCT116 cells – cell-based, CellTiter-Glo, 0.2 to 20 µM (AID 1117336;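 active means compounds lowering colon cancer cell viability after pretreatment blocking the GSK3B kinase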); settings: HCT116 viability after GSK3B inhibitor, at 20 µM, stronger effect = higher value
# [9] = inhibition of endothelial tube formation, primary screen, imaging, VEGF stimulated, CD31 staining, tube area, NPC library (AID 1117340;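 active means compound that reduces growth-factor-driven endothelial tube area in a mixed cell culture, no cutoff stated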); settings: VEGF-stimulated ADSC/ECFC co-culture, at 10 µM, stronger effect = higher value
# [10] = GLP1 release stimulators, primary, NCI-H716, NPC library (AID 1117341;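 active means compound raises GLP1 secretion from the human gut endocrine cells, with no numeric limit stated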); settings: NCI-H716 cells, at 10 µM, stronger effect = higher value
# [11] = HCT116 colon cancer cell growth inhibition, primary screen, CellTiter-Glo luminescence, NPC library (AID 1117342;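 active means compounds that lower survival of HCT116 colon cancer cells in the luminescence readout, no numeric limit stated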); settings: at 20 µM (top of the series)
# [12] = reduced SW480 viability measured with CellTiter-Glo, NPC library, primary (AID 1117343;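 active means compounds that lower viability of the colon cancer cells in the luminescence readout, with no numeric limit stated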); settings: CellTiter-Glo luminescence; at 20 µM (top of the series)
# [13] = NPC library primary testing for decreased DLD-1 cell viability via CellTiter-Glo (AID 1117346;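 active means compounds that lower survival of DLD-1 colon cancer cells in the luminescence readout, no cutoff given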); settings: DLD-1 viability, CellTiter-Glo luminescence; at 20 µM (top of the series)
# [14] = biological target: 6-phosphogluconate dehydrogenase, decarboxylating (Homo sapiens) (UniProt P52209); test: inhibition of human phosphogluconate dehydrogenase – biochemical, recombinant enzyme, NADPH absorbance, primary screen (AID 1159550;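 active means at least 20% inhibition of 6-phosphogluconate dehydrogenase activity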); settings: recombinant 6PGD, NADPH absorbance 341 nm; at 10 µM; stronger effect = higher value
# Sequence of 6-phosphogluconate dehydrogenase, decarboxylating (Homo sapiens) (P52209 whole entry, looked up): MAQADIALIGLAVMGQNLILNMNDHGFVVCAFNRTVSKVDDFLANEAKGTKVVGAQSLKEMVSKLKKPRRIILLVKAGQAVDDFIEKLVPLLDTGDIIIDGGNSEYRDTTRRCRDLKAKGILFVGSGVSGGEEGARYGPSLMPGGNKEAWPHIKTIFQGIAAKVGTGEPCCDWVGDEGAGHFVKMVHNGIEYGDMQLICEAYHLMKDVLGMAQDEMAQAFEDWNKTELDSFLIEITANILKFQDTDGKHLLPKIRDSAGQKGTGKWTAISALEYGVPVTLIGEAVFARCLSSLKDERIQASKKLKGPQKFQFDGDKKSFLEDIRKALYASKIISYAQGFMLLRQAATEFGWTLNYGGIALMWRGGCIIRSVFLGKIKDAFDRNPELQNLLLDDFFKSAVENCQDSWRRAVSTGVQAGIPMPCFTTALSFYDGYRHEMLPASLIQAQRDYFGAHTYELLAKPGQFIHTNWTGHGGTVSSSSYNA
# [15] = viability loss with induced miR-34 in A549 – imaging, A549 dox-inducible miR-34, nuclei and caspase counts, primary screen (AID 1347080;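 active means compounds whose cell count with miR-34 switched on is under 0.7 times the count with it off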); settings: A549 miR-34 inducible, Hoechst nuclei count, 48 h
# [16] = MELAS cybrid and Rieske KO viability enhancers – cell-based, MELAS cybrids, Rieske KO mouse fibroblasts, CellTiter-Glo, primary screen (AID 1508586;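 active means mean z-score across replicates of 1.96 or higher in either the MELAS or the Rieske mutant cell line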;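 further: z relative to plate mean and SD of compound and empty wells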); settings: low glucose
# [17] = biological target: NAD(+) hydrolase SARM1 (Homo sapiens) (UniProt Q6SZW1); test: blocking NAD cleavage by SARM1 SAM-TIR – cell lysate, NAD-Glo luminescence (AID 1508614;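 active means compound whose remaining NAD level is above about 45 nM, limit read from the data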); settings: SAM-TIR HEK293T lysate NADase, at 1 µM, stronger effect = higher value
# Sequence of NAD(+) hydrolase SARM1 (Homo sapiens) (Q6SZW1 whole entry, looked up, the tested form may be a part): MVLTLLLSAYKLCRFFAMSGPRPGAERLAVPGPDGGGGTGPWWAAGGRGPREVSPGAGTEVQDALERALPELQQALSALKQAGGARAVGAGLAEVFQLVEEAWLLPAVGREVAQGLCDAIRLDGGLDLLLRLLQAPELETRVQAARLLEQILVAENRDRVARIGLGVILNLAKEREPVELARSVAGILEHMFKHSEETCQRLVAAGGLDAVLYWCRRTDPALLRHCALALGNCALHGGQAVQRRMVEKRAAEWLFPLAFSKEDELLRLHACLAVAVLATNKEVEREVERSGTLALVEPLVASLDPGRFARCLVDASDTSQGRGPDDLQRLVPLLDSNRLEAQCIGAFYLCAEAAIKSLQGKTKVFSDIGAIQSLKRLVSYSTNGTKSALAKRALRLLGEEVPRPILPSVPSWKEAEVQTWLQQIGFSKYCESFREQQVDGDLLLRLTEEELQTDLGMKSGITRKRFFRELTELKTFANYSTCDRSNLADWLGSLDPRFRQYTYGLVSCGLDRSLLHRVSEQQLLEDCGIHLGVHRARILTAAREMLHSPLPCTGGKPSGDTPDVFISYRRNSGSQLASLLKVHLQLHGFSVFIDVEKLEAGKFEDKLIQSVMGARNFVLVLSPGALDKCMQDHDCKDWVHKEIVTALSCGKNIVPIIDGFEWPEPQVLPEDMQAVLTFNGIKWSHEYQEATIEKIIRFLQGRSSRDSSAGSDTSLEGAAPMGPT
# [18] = biological target: Mitogen-activated protein kinase 7 (Homo sapiens) (UniProt Q13164); test: Gal4-ERK5 driven luciferase induction – cell-based, HTS, primary screen (AID 1508626;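 active means luciferase signal above three times the same-plate solvent-only control wells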;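 further: luciferase driven by Gal4-ERK5 fusion binding five Gal4 sites before minimal TATA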); settings: HeLa Gal4-ERK5 transactivation, 18 h, at 5 µM, stronger effect = higher value
# Sequence of Mitogen-activated protein kinase 7 (Homo sapiens) (Q13164 whole entry, looked up, the tested form may be a part): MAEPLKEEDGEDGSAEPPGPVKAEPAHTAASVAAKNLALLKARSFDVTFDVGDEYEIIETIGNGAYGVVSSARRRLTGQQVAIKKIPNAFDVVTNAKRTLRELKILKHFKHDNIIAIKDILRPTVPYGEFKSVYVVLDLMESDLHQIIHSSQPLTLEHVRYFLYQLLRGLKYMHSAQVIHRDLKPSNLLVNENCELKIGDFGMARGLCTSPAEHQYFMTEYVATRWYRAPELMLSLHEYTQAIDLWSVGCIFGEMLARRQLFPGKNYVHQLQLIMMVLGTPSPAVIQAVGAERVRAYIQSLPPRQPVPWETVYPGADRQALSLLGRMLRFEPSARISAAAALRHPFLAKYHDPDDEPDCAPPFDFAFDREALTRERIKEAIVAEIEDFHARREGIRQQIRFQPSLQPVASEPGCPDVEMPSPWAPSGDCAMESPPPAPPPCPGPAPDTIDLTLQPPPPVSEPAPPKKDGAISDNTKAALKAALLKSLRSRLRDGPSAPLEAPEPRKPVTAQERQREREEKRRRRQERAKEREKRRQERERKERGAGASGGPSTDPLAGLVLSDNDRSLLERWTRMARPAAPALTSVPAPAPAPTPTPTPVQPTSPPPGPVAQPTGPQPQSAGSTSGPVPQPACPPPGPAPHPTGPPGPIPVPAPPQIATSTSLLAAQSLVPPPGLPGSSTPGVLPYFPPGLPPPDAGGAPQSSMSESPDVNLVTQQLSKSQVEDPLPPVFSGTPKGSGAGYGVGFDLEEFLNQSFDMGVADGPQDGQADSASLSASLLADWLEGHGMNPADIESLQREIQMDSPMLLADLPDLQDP
# [19] = galactose survival enhancers in mitochondrial complex I cybrids – cell-based, galactose medium, ATP luminescence, primary screen (AID 1645843;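 active means z-score of at least 1.8 in each of two replicates, scored against plate mean and spread of sample wells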;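 further: positive z means more ATP and so rescue of galactose-driven cybrid death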); settings: complex I mutant cybrid cells, 72 h, stronger effect = higher value
# F380Y = test: BK channel mutant inhibitors and activators – cell-based, U2OS BacMam, thallium flux, beta subunits, selectivity assay, profiling panel (AID 1259406); settings: U2OS BacMam BK variants, at 30 µM;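 further: initial slope of Thallos dye fluorescence rise after thallium is added; log ratio against the mean of 0.3% DMSO vehicle wells on the same plate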
# F380Y/beta1 = test: as above; settings: U2OS BacMam BK variants, at 30 µM
# F380Y/beta2Delta = test: as above; settings: U2OS BacMam BK variants, at 30 µM
# F380Y/beta4 = test: as above; settings: U2OS BacMam BK variants, at 30 µM
# [20] = biological target: Calcium-activated potassium channel subunit alpha-1 (Homo sapiens) + Leucine-rich repeat-containing protein 26 (Homo sapiens) (UniProt Q12791+Q2I0M4); test: as above; settings: U2OS BacMam BK variants, F380Y/Slo1WT/gamma1, at 30 µM
# Sequence of Calcium-activated potassium channel subunit alpha-1 (Homo sapiens) + Leucine-rich repeat-containing protein 26 (Homo sapiens) (Q2I0M4 whole entry, looked up, one chain of several): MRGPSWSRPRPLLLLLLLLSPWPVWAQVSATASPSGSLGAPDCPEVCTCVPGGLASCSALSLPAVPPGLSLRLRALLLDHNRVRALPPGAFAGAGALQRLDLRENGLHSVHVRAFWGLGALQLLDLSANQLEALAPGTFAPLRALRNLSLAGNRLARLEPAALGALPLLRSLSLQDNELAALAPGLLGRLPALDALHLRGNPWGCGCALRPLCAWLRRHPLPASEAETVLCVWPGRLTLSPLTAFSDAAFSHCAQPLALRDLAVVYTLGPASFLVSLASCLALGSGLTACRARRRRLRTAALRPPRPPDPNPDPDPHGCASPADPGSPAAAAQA
# R275C = test: as above; settings: U2OS BacMam BK variants, at 30 µM
# R275C/beta1 = test: as above; settings: U2OS BacMam BK variants, at 30 µM
# R275C/beta2Delta = test: as above; settings: U2OS BacMam BK variants, at 30 µM
# R275C/beta4 = test: as above; settings: U2OS BacMam BK variants, at 30 µM
# R275C/Slo1WT/beta2 = test: as above; settings: U2OS BacMam BK variants, at 30 µM
smiles,measurement,setting,value
C#C[C@]1(O)CC[C@H]2[C@@H]3CCC4=Cc5oncc5C[C@]4(C)[C@H]3CC[C@@]21C,survival,[1],10.4 (inactive)
same,fluorescence ratio,[2],1.05 (inactive)
same,inhibition,[3],-3.18% (inactive)
same,inhibition,[4],4.1% (inactive)
same,fluorescence ratio,[5],1.01 (inactive)
same,nuclear beta-catenin stimulation,[6]; at 10 µM,-0.9% (inactive)
same,nuclear beta-catenin stimulation,"[6]; stimulation, at 2 µM",0%
same,insulin secretion stimulation,[7],1.9% (inactive)
same,viability decrease,[8],76.5% (active)
same,tube area decrease,[9],15% (inactive)
same,GLP1 secretion stimulation,[10],1.4% (inactive)
same,inhibition of viability,[11],82.4% (active)
same,viability decrease (inhibition),[12],84.4% (active)
same,viability decrease (inhibition),[13],75.7% (active)
same,inhibition,[14],14% (inactive)
same,fold change,"[15]; stronger effect = lower value, cell number ratio, induced over uninduced",0.976 (inactive) and 0.855 (inactive) and 0.842 (inactive)
same,fold change,[15]; measured here: relative caspase fold change +Dox/-Dox,3.35 and 1.24 and 1.49
same,cell count,"[15]; measured here: total cells with miR-34 induction, stronger effect = lower value",7160 and 7050 and 6060
same,cell count,[15]; measured here: total cells without miR-34 induction,7330 and 8240 and 7200
same,z-score,"[16]; MELAS cybrid survival, CellTiter-Glo 48 h, stronger effect = higher value",-0.753 (inactive) and -0.503 (inactive)
same,z-score,"[16]; Rieske KO mouse fibroblast survival, CellTiter-Glo 72 h",-0.343 and -0.0493
same,remaining NAD,[17],10 nM (inactive)
same,luciferase signal,[18],32 AU (inactive)
same,z-score,[19],-1.4 (inactive) and -1.46 (inactive)
same,log fold change Tl+ flux,F380Y,-0.00831 (inactive)
same,log fold change Tl+ flux,F380Y/beta1,0.032 (inactive)
same,log fold change Tl+ flux,F380Y/beta2Delta,-0.066 (inactive)
same,log fold change Tl+ flux,F380Y/beta4,-0.0261 (inactive)
same,log fold change Tl+ flux,[20],0.00932 (inactive)
same,log fold change Tl+ flux,R275C,0.0195 (inactive)
same,log fold change Tl+ flux,R275C/beta1,0.048 (inactive)
same,log fold change Tl+ flux,R275C/beta2Delta,-0.00872 (inactive)
same,log fold change Tl+ flux,R275C/beta4,0.0847 (inactive)
same,log fold change Tl+ flux,R275C/Slo1WT/beta2,-0.016 (inactive)

# Source: PubChem BioAssay
